These results are taken from PubChem BioAssay (NCATS).

Unmarked numbers belong to inactive results. The call rests on the fitted dose curve; in most records, active means well fitted activation curve with a large enough effect; inconclusive means small, poorly fitted or top-dose-only effect; inactive means flat fitted curve, though single readings scatter.

The experiment can be described thus: Cellular Toxicity (caspase-3) SK-N-SH (AID 661).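 Further: 0% = DMSO basal and 100% = 10 µM staurosporine.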 To be noted: SK-N-SH caspase-3 activation, qHTS, DMSO as zero, staurosporine as full; series mostly up to 91.7 µM; caspase-3 activation: at the top concentration. The text has this:
NIH Chemical Genomics Center [NCGC]
NIH Molecular Libraries Screening Centers Network [MLSCN]
National Institutes of Environmental Health Sciences [NIEHS]
National Toxicology Program [NTP]
We have developed a 1536-well cell-based assay for quantitative high throughput screening (qHTS) against a number of cell lines to determine in vitro caspase 3/7 activity of small molecules. This particular assay uses the SK-N-SH cell line which is derived from human neuroblastoma.
NCGC Assay Protocol Summary:
The Caspase-Glo 3/7 assay (Promega) is a homogeneous method to measure caspase-3 and caspase-7 activities in cultured cells. The quantitation of caspase 3/7 activity is based on the cleavage of a peptide-aminoluciferin substrate. After caspase cleaves the substrate the free aminoluciferin is liberated and serves as the substrate of luciferase, which generates the light. The luminescent signal is proportional to amount of caspase 3/7 activity present.
Using the Caspase-Glo 3/7 assay, the amount of caspase 3/7 activity was measured in the SK-N-SH cell line with complete culture medium following compound treatment for 16 hours. The assay was performed in opaque white 1536-well plates. In the screen, tamoxifen and staurosporine were used as positive controls. Library compounds were measured for their ability to cause the activation of caspase 3/7 in the cell line, as reflected by an increase in luminescence signal, in a concentration-dependent manner. Data were normalized to the controls for basal activity (DMSO only) and 100% stimulation (10 uM staurosporine). AC50 values were determined from concentration-response data modeled with the standard Hill equation.
qHTS protocol for caspase 3/7 assay in SK-N-SH cells
[Step] [Parameter] [Value] [Description]
1. Reagent; 5 uL; 1500 SK-N-SH cells/well
2. Time; 5 hr; 37 °C incubation
4. Controls; 23 nL; Tamoxifen 0.23 uM to 100 uM & staurosporine 1.4 pM to 100 uM
5. Time; 16 hr; 37 °C incubation
6. Reagent; 5 uL; Caspase-Glo 3/7 reagent
7. Time; 1 hr; Room Temperature
8. Detection; Luminescence; Viewlux plate reader
Keywords: caspase 3/7, apoptosis, SK-N-SH cell line, luminescence, NTPHTS, NTPHTS_NCGC, NIEHS, EPA, DSSTox, MLSMR, MLSCN, NIH Roadmap, qHTS, NCGC
As for `N#Cc1ccccc1`, the “caspase-3 activation” value was -0.443%. Take `C/C=C(/C)C#N`: the “caspase-3 activation” value was -0.572%. `C=CCn1c(=O)n(CC=C)c(=O)n(CC=C)c1=O`: the “caspase-3 activation” value was -0.401%. `Nc1nc(-c2ccccc2)cs1`: the “caspase-3 activation” value was -1.89%. As for `CCC=O`, the “caspase-3 activation” value is 0.134%. As for `CC(N)CN` (stereo not given), the “caspase-3 activation” value was -0.831%. With `CCOCCOCC`, the “caspase-3 activation” value is -0.773%. Turning to `NC(=O)/N=N/C(N)=O`, the “caspase-3 activation” value was -2.97%.

With `CC/C(C)=N/O`, the “caspase-3 activation” value is -0.172%. Next, `CCNc1cc(O)ccc1C`: -1.61%; `Nc1ccc([N+](=O)[O-])c(N)c1`: -0.394%.

As for `CC(C)C(C)C`, the “caspase-3 activation” value is 0.954%.

Consider `Nc1cccc([N+](=O)[O-])c1`, for which the “caspase-3 activation” value is -0.834%. For the compound `Nc1ccccc1S(=O)(=O)O`, the “caspase-3 activation” value was 0.767%.

Turning to `CN(C)CCCCl`, the “caspase-3 activation” value is 0.897%. As to `O=C(O)c1ccc(Cl)c(Cl)c1`, the “caspase-3 activation” value is -1.03%. Regarding `CCCCCNCCCCC`, the “caspase-3 activation” value was -0.152%. Regarding `Cc1ccc(C(C)(C)C)cc1`, the “caspase-3 activation” value is 0.774%. `C=C(C)C(=O)OC`: the “caspase-3 activation” value is 0.386%. As for `Cc1cccc([N+](=O)[O-])c1C(=O)O`, the “caspase-3 activation” value is 0.368%. With `C=C(C)C(=O)OCC(C)C`, the “caspase-3 activation” value is -0.995%. `CCC(C)(C)C`: the “caspase-3 activation” value is -2.64%.

Regarding `C=Cc1ccccn1`, the “caspase-3 activation” value was 2.04%. Turning to `Cc1ccc(C)o1`, the “caspase-3 activation” value was -0.819%.

On to `Nc1cc([N+](=O)[O-])ccc1C(=O)O`, for which the “caspase-3 activation” value is -1.81%. With `CCc1ccccc1`, the “caspase-3 activation” value is 0.828%. For `O=C(O)c1ccccc1[N+](=O)[O-]` the value was 1.96%; for `O=C(Cl)c1cccc([N+](=O)[O-])c1`, 0.093%; for `O=Nc1ccc(NO)cc1`, 3.75%. On to `CCCCC(CC)CO` (stereo not given), for which the “caspase-3 activation” value is 0.29%. Turning to `CCCC(C)CO` (stereo not given), the “caspase-3 activation” value is 2.4%. For `ICCc1ccccc1` the value was -1.36%; for `Cc1ccccc1C=O`, 2.75%; for `Cc1ccc2c(c1[N+](=O)[O-])C(=O)c1ccccc1C2=O`, -0.88%. Take `Cc1cccc2cccnc12`: the “caspase-3 activation” value was 0.617%.

Turning to `Cc1ccccc1Br`, the “caspase-3 activation” value is -0.599%. Consider `Nc1cccc(O)c1`, for which the “caspase-3 activation” value is -0.25%. On to `CC(=O)c1nccs1`, for which the “caspase-3 activation” value was 0.134%. Next, `Cc1c(N)cccc1N`: 0.0349%; `COc1ccccc1[N+](=O)[O-]`: 1.99%.
